Hits are enriched below; roughly 4.8% of the tested compounds scored in any of these assays.
DAX1 inh-1 – inhibitors of human orphan nuclear receptor DAX1 (NR0B1); P51843; HEK293 Gal4-DAX1 luciferase reporter, luminescence; inhibition, % at 6.75 µM; 340,000 tested, 0.99% active; AID 504766;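 active = inhibition above the mean over all tested compounds plus 3 SD, cut at about 4.2% in these data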;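 also: 0% = DAX1-transfected cells with DMSO and 100% = empty-vector control cells with DMSO; inhibition shows as a rise in luminescence from relieved DAX1 repression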
Target sequence (P51843 207-470 limits assumed): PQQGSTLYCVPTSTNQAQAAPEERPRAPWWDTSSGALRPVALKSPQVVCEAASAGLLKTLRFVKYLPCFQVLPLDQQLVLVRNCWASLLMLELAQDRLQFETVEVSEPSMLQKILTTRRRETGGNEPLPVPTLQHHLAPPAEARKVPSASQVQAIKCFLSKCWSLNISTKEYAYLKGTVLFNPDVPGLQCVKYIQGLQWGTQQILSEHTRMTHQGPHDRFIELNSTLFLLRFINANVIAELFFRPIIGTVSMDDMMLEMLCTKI
SMARCA2 act – SMARCA2 function activation, primary screen. MG213 cells, MMTV-luciferase reporter, dexamethasone, overnight. activation, % at 9.1 µM. 370,000 tested, 1% active. AID 652017; in the data active = activation above about 7.8%;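 also: 0% = vehicle wells and 100% = reference activator wells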
DAX1 inh-2 – inhibitors of DAX1 repression of SF-1 activated StAR promoter; AID 652010; inhibition, % at 6.8 µM; 370,000 tested, 1.1% active; HEK293T StAR-luciferase reporter, SF-1/DAX-1 repression relief;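 active = inhibition above the mean over all tested compounds plus 3 SD, cut at about 3.6% in these data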;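 also: 0% = DAX-1 cells with DMSO and 100% = cells lacking DAX-1 with DMSO; higher inhibition means more luminescence from relief of DAX-1 repression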
ssDAF12 agonist – activators of S. stercoralis DAF-12 nuclear receptor; HEK293 ssDAF-12/GRIP1 lit1-tk-luc reporter, luminescence; % of 3 µM dafachronic acid response; activation, % at 6.8 µM; 370,000 tested, 1% active; AID 652126;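 active = activation above the mean over all tested compounds plus 3 SD, cut at about 0.9% in these data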;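 also: 0% = DMSO-only wells and 100% = 3 µM delta7-dafachronic acid wells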
hcDAF-12 act – activators of H. contortus DAF-12 nuclear receptor. HEK293 hcDAF-12 lit1-tk-luc reporter, luminescence; 0% DMSO, 100% Δ7-dafachronic acid. activation, % at 6.8 µM. 370,000 tested, 1.4% active;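 active = activation above the mean of all tested compounds plus 3 SD, cut at about 5.5% in these data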;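 also: 100% = response to 3 µM Δ7-dafachronic acid high control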
hgDAF12 agonist – activates the H. glycines DAF-12 receptor ligand-binding domain | HEK293 GAL4-hgDAF12 UAS-luciferase reporter, agonist luminescence; normalized to butyrate control | activation, % at 6.8 µM | 370,000 tested, 1.8% active;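 active = activation above a cutoff set at the mean of all screened compounds plus 3 SD, cut at about 10% in these data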;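 also: 0% = DMSO wells and 100% = sodium butyrate wells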
SMARCA2 conf – SMARCA2 activation, confirmation screen. shares compounds with SMARCA2 act. MG213 cells, MMTV-luciferase with dexamethasone, luminescence, overnight; MG213 cells expressing E1A, Rb sequestered; DMSO wells 0%, reference activator 100%. activation, % at 9.1 µM. 3,500 tested, 30% active;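 active = activation above its plate's cutoff, the mean activation of tested wells plus 3 SD, cut at about 7.9% in these data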
VP16 Luc act – GAL4-VP16 reporter activation counter-screen. shares compounds with SMARCA2 act. HEK293 GAL4-VP16 pG5luc reporter, luciferase luminescence; scaled: DMSO wells 0%, SAHA wells 100%. activation, % at 9.1 µM. 3,500 tested, 41% active. AID 686939;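 active = activation above the solvent-only control well mean plus 3 SD, averaged across control plates, cut at about 5.2% in these data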
LXRb hcDAF ctr – activates human LXR-beta, counter-screen for hcDAF-12 agonists | HEK293 Gal4-LXR tk-luc reporter, luminescence, 24 h; normalized: DMSO 0%, positive control 100% | 3,400 tested, under 10 active | activation, % at 6.8 µM | shares compounds with hcDAF-12 act;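 active = mean percent activation of the reporter above a cutoff set as the average over tested compounds plus their standard deviation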
Target sequence (P55055 whole entry, looked up, the tested form may be a part): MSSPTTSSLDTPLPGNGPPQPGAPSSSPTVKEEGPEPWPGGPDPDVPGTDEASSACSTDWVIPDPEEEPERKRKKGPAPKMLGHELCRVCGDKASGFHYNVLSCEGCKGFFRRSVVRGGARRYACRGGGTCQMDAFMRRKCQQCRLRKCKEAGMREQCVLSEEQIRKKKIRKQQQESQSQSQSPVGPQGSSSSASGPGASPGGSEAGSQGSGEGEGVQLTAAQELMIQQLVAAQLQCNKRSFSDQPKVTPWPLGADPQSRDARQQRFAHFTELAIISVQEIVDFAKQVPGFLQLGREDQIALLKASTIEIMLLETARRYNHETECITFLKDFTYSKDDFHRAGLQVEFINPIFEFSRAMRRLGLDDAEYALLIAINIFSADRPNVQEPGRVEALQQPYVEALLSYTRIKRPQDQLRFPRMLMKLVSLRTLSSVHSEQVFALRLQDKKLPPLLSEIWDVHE
hcDAF12 conf – hcDAF-12 agonism, confirmation assay | shares compounds with hcDAF-12 act | HEK293 hcDAF-12 lit1-tk-luc reporter, luminescence; % of Δ7-dafachronic acid response | activation, % at 6.8 µM | 3,400 tested, 61% active;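 active = mean activation across triplicate tests above the threshold derived from the earlier primary screen, cut at about 5.5% in these data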;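 also: 0% = DMSO only wells and 100% = 3 µM Δ7-dafachronic acid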
hgDAF12 conf – confirmation of H. glycines DAF-12 agonists. AID 743050. 3,300 tested, 80% active. shares compounds with hgDAF12 agonist. activation, % at 6.8 µM. HEK293 GAL4-hgDAF12 luciferase reporter, agonist mode; percent of butyrate response;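 active = mean activation over triplicate wells above the hit cutoff derived from the earlier primary screen, cut at about 11% in these data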;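 also: 0% = DMSO low control and 100% = 2 mM sodium butyrate high control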
LXRb DAF12 ctr – LXR-beta agonism as DAF-12 counter-screen. AID 743051. HEK293 Gal4-LXR luciferase reporter, 24 h. shares compounds with hgDAF12 agonist. 3,300 tested, under 10 active. activation, % at 6.8 µM;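 active = mean activation of the triplicate above a set limit carried over from the primary screen, none filed active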
* = called active by the depositor; . = no result given; ! = a repeat was not active.

SMILES	DAX1 inh-1	SMARCA2 act	DAX1 inh-2	ssDAF12 agonist	hcDAF-12 act	hgDAF12 agonist	SMARCA2 conf	VP16 Luc act	hgDAF12 conf	LXRb DAF12 ctr	others
Cc1cc(NC(=O)c2ccccc2)sc1C	0.2	19.1*	3.5	0.4	9.9*	19.2*	7.6	8.6*	16.7*	0.8	LXRb hcDAF ctr=1.4;hcDAF12 conf=5.4
CCOC(=O)Cn1cc(C(=O)c2ccco2)c2ccccc21	-1.9	2.4	0.6	-1.4	-1.5	-0.9	.	.	.	.
Cc1ccc(Nc2nnc(-c3ccccc3N)o2)cc1C	6.5*	12.0*	1.3	-0.7	3.4	10.6*	4.3	8.5*	.	.
CN1CCCC1CCNc1ccc2c(=O)c3ccccc3oc2c1 (stereo not given)	2.9	11.4*	1.8	-0.1	2.2	14.2*	14.1*	8.9*	15.2*	0.6
Cc1ccc(NC(=O)/C=C/c2ccc3c(c2)OCO3)nc1	0.8	9.3*	3.2	-0.8	4.8	16.7*	11.9*	6.6*	13.1*	0.8
Cc1ccc(S(=O)(=O)Nc2ccc(-n3c(C)nc4ccccc4c3=O)cc2)cc1	0.5	-2.9	0.0	-1.3	-1.1	-2.5	.	.	.	.
Cc1ccc(NC(=O)C2CCCN(S(=O)(=O)c3ccc4[nH]c(=O)ccc4c3)C2)nc1 (stereo not given)	-0.1	-0.5	-1.3	-1.1	-1.0	0.2	.	.	.	.
Cc1ccn(-c2ccc(NC(=O)c3cccs3)cc2)n1	0.0	8.0*	2.9	0.1	4.9	17.4*	9.0*	7.9*	17.2*	0.9
Cc1cccc(N=Nc2cnc(N)s2)c1	4.4*	8.1*	0.6	-0.7	4.1	18.1*	3.7	4.3	7.0	0.2
CN1CCSc2ccc(C(=O)NCc3ccccc3)cc21	-0.9	0.2	0.3	-1.1	-0.7	4.5	.	.	.	.
Cc1ccc(/C=C/c2nnc(-c3cccs3)o2)cc1	-0.3	11.2*	4.4*	-0.2	2.9	15.5*	3.2	9.0*	16.4*	0.8
Cn1c2ccc(F)cc2c2nnc(SCCN3CCOCC3)nc21	1.6	12.6*	0.6	1.1*	5.5	2.2	3.0	2.4	.	.
CSc1ccc(-c2cc(=O)c3ccccc3o2)cc1	1.3	12.3*	3.9*	3.1*	10.1*	17.5*	6.3	11.7*	17.7*	0.9
O=C(COc1cccc2cccnc12)Nc1nccs1	1.6	9.2*	1.4	0.6	4.0	13.6*	9.0*	12.2*	10.5*	0.6
Cc1ccc(NC(=O)c2cc(C)on2)cc1	0.3	8.7*	1.9	-1.1	0.3	15.3*	6.0	18.1*	9.5	0.5
CCCc1nc2ccccc2c(=O)n1NC(=O)c1c(O)c2ccccc2n(C)c1=O	-0.2	-4.9	0.4	-0.2	-1.2	1.6	.	.	.	.
CCOc1ccc(NC(=O)c2cccc3ccccc23)cc1	-1.1	1.1	-0.6	-1.8	-0.6	10.2	.	.	.	.
O=C(O)Cn1cc(/C=c2/sc3nc4ccccc4n3c2=O)c2ccccc21	1.5	10.3*	3.1	0.3	5.9*	17.2*	2.6	8.8*	11.4*	0.4
Cc1ccc(C(=O)Nc2nnc(SCC(=O)N3CCCc4ccccc43)s2)cc1	-1.9	9.3*	4.2*	0.8	4.1	13.7*	3.9	8.4*	8.6	0.8
O=C(Nc1cccc([N+](=O)[O-])c1)c1cnccn1	-0.8	-1.4	0.2	-1.1	-1.9	-2.4	.	.	.	.
COc1ccccc1NS(=O)(=O)c1ccc(O)c(C(=O)OCc2cccc([N+](=O)[O-])c2)c1	-0.6	-4.4	-0.3	-1.7	-0.8	-0.3	.	.	.	.
O=C(N/N=C/c1ccc(N2CCOCC2)s1)c1ccc(NS(=O)(=O)c2cccs2)cc1	1.2	0.1	1.3	-1.5	-1.2	2.6	.	.	.	.
CC(=O)Nc1cccc(-c2ccnc3c2CC(C)(C(=O)Nc2ccccc2)O3)c1 (stereo not given)	.	-1.6	-1.1	-1.6	-2.8	-2.4	.	.	.	.
CCOC(=O)C1(Cc2ccccc2)CCN(Cc2cccc3c2OCO3)CC1	-0.1	-0.8	-0.1	-0.7	-0.8	-1.0	.	.	.	.
COc1cc(/C=N/NC(=O)c2ccccn2)cc2c1OCO2	3.4	16.9*	1.6	-0.2	2.7	14.5*	8.5*	8.5*	7.2	0.2
SMILES	DAX1 inh-1	SMARCA2 act	DAX1 inh-2	ssDAF12 agonist	hcDAF-12 act	hgDAF12 agonist	SMARCA2 conf	VP16 Luc act	hgDAF12 conf	LXRb DAF12 ctr	others
COc1ccc(C2Nc3ccccc3C(=O)N2c2ccc(C)cc2)cc1Cn1nc(C)c([N+](=O)[O-])c1C (stereo not given)	1.9	2.6	1.5	-0.4	-0.3	3.7	.	.	.	.
Clc1ccc(Cl)c(-c2nc(-c3ccncc3)no2)c1	1.2	0.1	-0.4	-1.0	2.5	0.5	.	.	.	.
c1csc(C2=NNC(=NC3CCCCC3)SC2)c1	.	3.7	3.2	1.5*	10.2*	16.8*	.	.	16.2*	0.7	LXRb hcDAF ctr=1.4;hcDAF12 conf=5.6
c1csc(-c2nc(-c3ccc(-c4ccon4)s3)no2)c1	3.4	8.9*	2.5	0.5	5.4	16.5*	5.9	9.7*	17.3*	1.1
O=C(Nc1ccc2c(c1)OCO2)N1CCN(Cc2ccco2)CC1	0.0	10.7*	3.0	0.7	3.9	20.3*	-0.4	12.2*	13.8*	0.5
CCC(C)c1ccc(O)c(NC(=S)NC(=O)c2cccnc2)c1 (stereo not given)	0.7	0.3	1.8	-1.5	-2.1	1.1	.	.	.	.
CCN(CC)C(=O)[C@H]1C[C@H](CC(=O)NCCCn2ccnc2)C(=O)N2CCc3c([nH]c4cc(CCC(=O)N(C)C)ccc34)[C@]12C	1.6	-3.7	2.4	-0.5	0.4	3.2	.	.	.	.

High-throughput results (PubChem BioAssay)
